In PubChem BioAssay (NCATS):
Results filed as inconclusive are left out. Values without a mark were called inactive. Active and inactive are the calls of the source. The call rests on the fitted dose curve; in most records, active means well fitted inhibition curve with a large enough effect; inconclusive means small, poorly fitted or top-dose-only effect; inactive means flat fitted curve, though single readings scatter.

system: CRL-7250; test: Cytotoxic Profiling of Annotated Libraries Using Quantitative High-Throughput Screening (AID 1296008); conditions: Five cell lines viability, CellTiter-Glo ATP luminescence, 48-72 h; max response: stronger effect = lower value; further: nearly all actives have a fitted effect of over 60% in size
Outline: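 Cytotoxicity was measured as CellTiter-Glo ATP luminescence, read after 10 min at room temperature. Compound treatment of the cells lasted 48 or 72 hr at 37 degrees Celsius in a qHTS format.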
On the % scale 0 is the no-effect control and ±100 the full control effect; potency means the concentration at half of the fitted maximal effect.

Compound | max response [%] | Potency | outcome
CC1=CC(=O)CC2C1(O)CCC(C)C21CC(c2ccoc2)OC1=O (configuration not stated) | -9.3 | – | –
CC(C)CC1NC(=O)C2CC3(O)c4ccccc4NC3N2C1=O (configuration not stated) | -2.34 | – | –
Cc1cc(OCc2nnc(SC3CCCC3)n2-c2cccnc2)ccc1-c1ccc(S(C)(=O)=O)cc1 | – | 0.411 µM (active) | –
C[C@@H]1O[C@@H](O[C@H]2[C@H](O)[C@@H](O[C@@H]3O[C@H](CO)[C@@H](O)[C@H](O[C@@H]4O[C@H](CO)[C@@H](O)[C@H](O)[C@H]4O)[C@H]3O)[C@H](O[C@H]3CC[C@@]4(C)C(=CC[C@@H]5C4CC[C@@]4(C)C5C[C@@H]5OC6(CC[C@@](C)(CO[C@@H]7O[C@H](CO)[C@@H](O)[C@H](O)[C@H]7O)O6)[C@@H](C)[C@@H]54)C3)O[C@@H]2CO)[C@H](O)[C@H](O)[C@H]1O (some centres not stated) | -2.4 | – | –
CC/C=C\[C@H](O)[C@H](O)C1=C(C)C(=O)[C@]2(O1)C(=O)N[C@@](OC)(C(=O)c1ccccc1)[C@@H]2O | -16 | – | –
C[C@@H]1O[C@@H](O[C@H]2[C@@H]3C=CO[C@@H](O[C@@H]4O[C@H](CO)[C@@H](O)[C@H](O)[C@H]4O)[C@@H]3[C@@]3(CO)O[C@@H]23)[C@H](OC(=O)/C=C/c2ccc(O)c(O)c2)[C@H](O)[C@H]1O | – | – | inactive
c1ccc(-c2ncc(CN3CCN(c4ncccn4)CC3)[nH]2)cc1 | -0.931 | – | –
C[C@]12C[C@@H](O)[C@@H]3C[C@@]1(O[C@@H]1O[C@H](CO)[C@@H](O)[C@H](O)[C@H]1O)[C@]3(COC(=O)c1ccccc1)C(=O)O2 | -9.75 | – | –
CC(=O)c1ccc2c(c1)C(O)C(C(C)(C)O)O2 (configuration not stated) | -0.999 | – | –
CCc1c(-c2ccccc2)c(-c2ccccc2)nn1-c1ccccc1-c1cccc(OCC(=O)O)c1 | -8.36 | – | –
NC(=O)c1cccc(-c2cc(OC(=O)NC3CCCCC3)ccc2O)c1 | 2.23 | – | –
CC1CCN(C(=O)CC#N)CC1N(C)c1ncnc2[nH]ccc12 (configuration not stated) | 0.271 | – | –
CC1(C)CC[C@]2(C(=O)O)CC[C@]3(C)C(=CCC4[C@@]5(C)CC[C@H](O[C@@H]6O[C@H](CO)[C@@H](O)[C@H](O)[C@H]6O[C@@H]6O[C@H](CO)[C@@H](O)[C@H](O)[C@H]6O)[C@@](C)(CO)C5CC[C@]43C)[C@@H]2C1 (some centres not stated) | -6.6 | – | –
CCNC(=O)C1OC(n2cnc3c(N)nc(NCCc4ccc(CCC(=O)O)cc4)nc32)C(O)C1O (configuration not stated) | -14.2 | – | –
C=C1CC2C(C)(CCC(=O)O)C(C(C)(C)O)CCC2(C)C2C(=O)OC(C)(C(=O)OC)C(=O)C12C (configuration not stated) | -2.01 | – | –
CCC[C@@H]1O[C@@H]2C[C@H]3[C@@H]4CCC5=CC(=O)C=C[C@]5(C)[C@H]4[C@@H](O)C[C@]3(C)[C@]2(C(=O)CO)O1 | 0.403 | – | –
C=C1C[C@@]23CCC4[C@@](C)(CCC[C@@]4(C)C(=O)OC)C2CC[C@@H]1C3 (some centres not stated) | – | – | inactive
Cc1onc(C(=O)N2CCN(C(c3ccc(Cl)cc3)c3ccc(Cl)cc3)CC2)c1[N+](=O)[O-] | – | 0.58 µM (active) | –
COc1cc(NC(=O)Nc2cccc(CNC(=O)O[C@H]3CCOC3)c2)ccc1-c1cnco1 | – | 8.2 µM (active) | –
COc1cc2c(cc1O)[C@H](c1ccc(O[C@@H]3O[C@H](CO)[C@@H](O)[C@H](O)[C@H]3O)c(OC)c1)[C@@H](CO)[C@](O)(CO)C2 | 4.77 | – | –
CN1CCN(C(=O)c2ccc3cc(CCNc4ncnc5ccc(C#N)cc45)ccc3c2)CC1 | – | 4.61 µM (active) | –
COc1cc2c(cc1OC)CC(=O)N(CCCNC[C@H]1Cc3cc(OC)c(OC)cc31)CC2 | – | – | inactive
C/C=C1\[C@H](OC2OC(COC3OC(CO)C(O)C(O)C3O)C(O)C(O)C2O)OC=C(C(=O)OC)[C@H]1CC(=O)OCCc1ccc(O)cc1 (some centres not stated) | -3.04 | – | –
CC1(C)CC[C@]2(C(=O)O)CC[C@]3(C)C(=CCC4[C@@]5(C)C[C@@H](O)[C@H](O)C(C)(C)C5CC[C@]43C)C2C1 (some centres not stated) | – | – | inactive
OC[C@H]1O[C@@H](OC(CCCCc2ccc(O)cc2)CCc2ccc(O)cc2)[C@H](O)[C@@H](O)[C@@H]1O (some centres not stated) | -35.2 | – | –
COc1ccc(CCO[C@@H]2CCCC[C@H]2N2CC[C@@H](O)C2)cc1OC | -6.87 | – | –
COc1cc(/C=C/C(=O)O[C@H]2[C@H](O)[C@@H](CO)O[C@@]2(CO)O[C@H]2O[C@H](CO)[C@@H](O)[C@H](O)[C@H]2O)ccc1O | 3.83 | – | –
